This is an account of results in PubChem BioAssay (NCATS).

Values joined by “and” are separate entries in the source; they are usually repeats but may differ in a detail not shown here. Identical values can stand only once. Results filed as inconclusive are left out. Active and inactive are the calls of the source. The call rests on the fitted dose curve; in most records, active means well fitted inhibition curve with a large enough effect; inconclusive means small, poorly fitted or top-dose-only effect; inactive means no such curve, though single readings can be large or run the other way.

A short description of one test: qHTS drug screen for cell cycle checkpoint inhibitors in PARPi-resistant BRCA-mutant ovarian cancer cell lines. (AID 1963452). Particulars: PEO1/OlaR viability, CellTiter-Glo luminescence, 96 h; measured here: PEO4 Z-AUC; stronger effect = lower value. In outline: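 PEO1, PEO4 and PEO1/OlaR ovarian cancer cells, 600 per well, exposed 96 h at 37C to a dilution series. Viability read by CellTiter-Glo luminescence, normalized to DMSO and empty wells; activity summarized as Z-AUC.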
On the technique in general: In qHTS, concentration-response curves come from the screen itself.
With `O=C(O)c1ccc(O)c2ncccc12`, the Z-AUC was determined as 1.08.

`O=C(/C=C/c1cccnc1)NCCCCC1CCN(C(=O)c2ccccc2)CC1`: the Z-AUC is -2.61.

On to `CC(/C=C1\SC(=S)N(CC(=O)O)C1=O)=C\c1ccccc1`, for which the Z-AUC is 1.77.

With `COc1ccnc2[nH]cc(C(=O)C(=O)N3CCN(C(=O)c4ccccc4)C[C@H]3C)c12`, the Z-AUC turned out to be 1.31.

On to `COc1ccc(-n2cnc3cc(C(=O)N4CCCCC4)ccc32)cc1`, for which the Z-AUC stood at 0.92.

As for `CCC1CCCCN1C(=O)n1ncc(C(O)(c2ccccc2)c2ccccc2)n1` (centres undefined), the Z-AUC was 0.409.

On to `O=C(/C=C/c1ccc2ccc(C(F)(F)F)cc2n1)c1ccncc1`, for which the Z-AUC is -0.961.

As to `C[C@H]1CC2[C@@H]3CCC4=CC(=O)C=C[C@]4(C)[C@@]3(F)[C@@H](O)C[C@]2(C)[C@@]1(O)C(=O)CO` (some centres undefined), the Z-AUC is -0.996.

Consider `CN(Cc1ccccc1)C(=O)c1ccc(S(=O)(=O)Nc2ccccc2)cc1`, for which the Z-AUC is 0.744.

Take `Cc1c(CN2CCN(C(=O)[C@H](C)O)CC2)sc2c(N3CCOCC3)nc(-c3cnc(N)nc3)nc12`: the Z-AUC stood at 0.839.

With `CN(CCOc1ccc(C[C@H](Nc2ccccc2C(=O)c2ccccc2)C(=O)O)cc1)c1ccccn1`, the Z-AUC is 0.445 and 0.87.

As for `CC(=O)N1c2ccc(-c3ccc(C(=O)O)cc3)cc2[C@H](Nc2ccc(Cl)cc2)C[C@@H]1C`, the Z-AUC is -0.741.

`Cc1ccc(-n2c(C)cc(-c3nnc4n3CCCCC4)c2C)cc1`: the Z-AUC stood at 1.13.

For `COc1nc(N)nc2c1ncn2C1OC(CO)C(O)C1O` (centres undefined), the Z-AUC was -0.286.

Regarding `C/C(=N\NC(=O)c1cccc(S(=O)(=O)N2CCOCC2)c1)c1cc(Cl)ccc1O`, the Z-AUC is -2.11 and -1.42.

`CNc1nc(-c2ccc3c(N)n[nH]c3c2)cc(N2C[C@@H](C(=O)NC3CCCCC3)CC[C@H]2C)n1`: the Z-AUC is -0.0883.

Take `Cn1cc(/C=C2\C(=O)Nc3cccnc32)c2ccccc21`: the Z-AUC is -0.377.

`C[C@@H]1CC(=O)Nc2cccc(-c3cnn(C(C)(C)C)c3)c2N1`: the Z-AUC was -0.924.

As for `O=C(CCCc1ccc2cccnc2n1)NCc1cc(-c2ccc(F)c(C(F)(F)F)c2)no1`, the Z-AUC was -0.394.

Consider `Cc1cccc(/C=N/Nc2cc(N3CCOCC3)nc(OCCc3ccccn3)n2)c1`, for which the Z-AUC was 0.106.

With `NS(=O)(=O)c1ccc(Cc2c(-c3cccc(-c4ccccc4)c3)nn(-c3nc(C(=O)O)cs3)c2CC2CC2)cc1`, the Z-AUC was -1.44.

Consider `C[C@H]1[C@H](C)CC[C@]2(C(=O)O)CC[C@]3(C)C(=CC[C@@H]4[C@@]5(C)CC[C@H](O)C(C)(C)[C@@H]5CC[C@]43C)[C@H]12`, for which the Z-AUC was 0.501.

`COc1ccc([C@@H](O)[C@@H](C)Oc2ccc([C@H]3O[C@H](c4ccc(O[C@H](C)[C@H](O)c5ccc(OC)c(OC)c5)c(OC)c4)[C@H](C)[C@H]3C)cc2OC)cc1OC`: the Z-AUC was -2.38.

For `CN(C)C[C@@H]1CCn2cc(c3ccccc32)C2=C(C(=O)NC2=O)c2cn(c3ccccc23)CCO1`, the Z-AUC is 0.797.

For `COc1cc2nccc(Oc3ccc(NC(=O)c4cn(C(C)C)c(=O)n(-c5ccc(F)cc5)c4=O)cc3F)c2cc1OC`, the Z-AUC is -0.777.

As for `C[C@H](NC(=O)CCC(F)(F)F)C(=O)N[C@@H]1C(=O)N(CCO)c2ncccc2-c2ccccc21`, the Z-AUC was -0.664.

In the case of `C[C@H](CCC(=O)O)[C@H]1CC[C@H]2[C@@H]3[C@@H](O)C[C@@H]4C[C@H](O)CC[C@]4(C)[C@H]3CC[C@]12C`, the Z-AUC stood at 1.41.

In the case of `Clc1cccc(-c2ccc(-c3nnc(CCCc4ccc5cccnc5n4)o3)cc2)c1`, the Z-AUC was found to be 1.67.

For `C=C1CCC2[C@](C)(CO)C(O)CC[C@]2(C)C1C/C=C1/C(=O)OCC1O` (some centres undefined), the Z-AUC was -0.312.

`Cc1c(-c2cnccn2)ssc1=S`: the Z-AUC is 0.421.

In the case of `CC1(C(=O)O)CCC2(C)CCC3(C)C(=CC(=O)C4C5(C)CCC(OC6OC(C(=O)O)C(O)C(O)C6OC6OC(C(=O)O)C(O)C(O)C6O)C(C)(C)C5CCC43C)C2C1` (centres undefined), the Z-AUC came to 1.74.

A further test can be described thus: qHTS assay to identify inhibitors of the type 1 interferon - major histocompatibility complex class I in skeletal muscle: Counter screen cell viability and HiBit confirmation (AID 1347412). Further: potency means the concentration at half of the fitted maximal effect; nearly all actives have a fitted effect of over 60% in size. Particulars: iHSKM muscle cells + IFN-b, HiBiT or CellTiter-Glo, 24 h; HiBiT. In outline:
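HLA-B*08:01–HiBiT knock-in immortalized human myoblasts (C25cl48) stimulated with 4.0 ng/ml human IFN-beta and dosed with compound in a 12-point 1:3 titration (top final 46 uM). After 24 hrs at 37 C, HiBiT lytic luminescence or CellTiter Glo ATP read out.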
`O=C(/C=C/c1ccc2ccc(C(F)(F)F)cc2n1)c1ccncc1`: the Potency was 4.43 µM (active).

As to `CNc1nc(-c2ccc3c(N)n[nH]c3c2)cc(N2C[C@@H](C(=O)NC3CCCCC3)CC[C@H]2C)n1`, the Potency was 31.3 µM (active).

In the case of `CN(C)C[C@@H]1CCn2cc(c3ccccc32)C2=C(C(=O)NC2=O)c2cn(c3ccccc23)CCO1`, the Potency was 27.9 µM (active).
